A selection: hits, their analogues and other compounds. The true share with any hit is near 1.4%.
VLA-4 inh: inhibition in a human VLA-4 binding assay | VLA-4 expressing cells, ligand binding flow cytometry | P13612 | hit rate 0.2% among 330,000 | inhibition, % (about 7 µM as worked out from the volumes in the protocol); in the data active = inhibition above about 50%
GRK2 aptamer HTS: inhibitors of human GRK2 displacing RNA aptamer. P25098. bead flow cytometry, FAM-aptamer displacement from GRK2. inhibition of aptamer binding, % at 10 µM. hit rate 0.59% among 330,000;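 active = inhibition of aptamer binding above 40%, roughly 3 SD of noise, on plates passing a quality check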;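 note: median bead fluorescence of bound FAM aptamer so fluorescent compounds give negative values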
APOBEC3A inh: blocks human APOBEC3A ssDNA deamination; P31941; recombinant A3A, FAM/TAMRA ssDNA deamination fluorescence; inhibition, % at 20 µM; hit rate 0.41% among 330,000;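 active = at least 40% inhibition at 20 µM here, with at most 30% in a related deaminase screen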
Target sequence (P31941 whole entry, looked up): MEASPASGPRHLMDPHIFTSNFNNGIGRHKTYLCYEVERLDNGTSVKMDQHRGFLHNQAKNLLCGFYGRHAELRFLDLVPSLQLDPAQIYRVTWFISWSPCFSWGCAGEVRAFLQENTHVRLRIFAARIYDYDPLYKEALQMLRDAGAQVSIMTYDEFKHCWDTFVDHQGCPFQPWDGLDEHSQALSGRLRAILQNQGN
A3G deaminase: APOBEC3G (human) deaminase inhibition; Q9HC16; hit rate 0.28% among 330,000; inhibition, % at 20 µM; recombinant A3G, ssDNA deamination FAM/TAMRA fluorescence;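 active = inhibition of at least 40% at 20 µM, with no more than 30% in the related APOBEC3A deaminase screen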
Target sequence (Q9HC16 whole entry, looked up): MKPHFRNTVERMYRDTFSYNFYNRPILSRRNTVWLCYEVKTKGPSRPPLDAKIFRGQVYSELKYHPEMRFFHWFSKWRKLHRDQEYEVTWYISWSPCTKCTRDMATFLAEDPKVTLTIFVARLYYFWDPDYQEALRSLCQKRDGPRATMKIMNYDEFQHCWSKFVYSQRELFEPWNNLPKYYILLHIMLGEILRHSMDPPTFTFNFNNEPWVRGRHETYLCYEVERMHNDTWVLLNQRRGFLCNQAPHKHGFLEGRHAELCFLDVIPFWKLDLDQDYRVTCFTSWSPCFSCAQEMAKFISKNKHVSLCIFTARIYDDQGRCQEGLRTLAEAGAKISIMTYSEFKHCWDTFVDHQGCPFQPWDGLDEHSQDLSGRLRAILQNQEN
A3A conf: APOBEC3A (human) deaminase inhibition, confirmed. shares compounds with APOBEC3A inh. recombinant A3A, ssDNA deaminase UDG fluorescence assay. inhibition, % at 20 µM. hit rate 63% among 1,400. AID 493151;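 active = inhibition reaching a set limit, 80% of the first screen's cutoff, at 20 µM in any replicate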
UDG ctr A3A: inhibits UDG, flagging false APOBEC3A inhibitors; shares compounds with APOBEC3A inh; UDG counterscreen, FAM/TAMRA uracil oligo fluorescence; inhibition, % at 20 µM; 1,000 tested, under 10 active; AID 504714; call rule not given here
Numbers stand for hits; - = inactive; . = not tested or not shown.

SMILES	VLA-4 inh	GRK2 aptamer HTS	APOBEC3A inh	A3G deaminase	A3A conf	UDG ctr A3A
COC(=O)c1ccc(N2NC(=O)/C(=C/c3ccc(-c4ccc(Cl)c(C(=O)O)c4)o3)C2=O)cc1	.	.	59	-	70	-
COc1ccccc1NC(=O)CSc1nnc(-c2ccco2)o1	-	-	-	-	.	.
CC(C)(C)c1ccc(/C=C(\C#N)C(=O)NC2CC2)cc1	-	-	-	-	.	.
O=C(Nc1nc2c(s1)CCCC2)C1CCCN1C(=O)c1cccs1 (stereo not drawn)	-	-	54	-	46	-
O=C(c1ccc(N2CCN(C(=O)c3cccc(F)c3)CC2)cc1)c1cccc(F)c1	-	-	-	-	.	.
CCC(=O)Nc1ccc(C(=O)CSc2nnc(-c3ccccc3F)n2CCc2ccccc2)cc1	-	-	-	-	.	.
CN(CCCS(=O)(=O)[O-])c1ccc(/C=C/c2ccc3ccccc3[n+]2C)cc1	-	-	58	-	68	-
COc1cccc(N2[C@@H](CC(=O)O)c3ccc(/C=C/C(=O)O)cc3S2(=O)=O)c1	-	-	94.0	-	78.9	-
O=S(=O)(Nc1ccncc1)c1ccccc1	-	-	-	-	.	.
COc1cccc(NS(=O)(=O)c2cc(C)ccc2OC)c1	-	-	-	-	.	.
Cc1cc(C=O)c(C)n1-c1cc(C(=O)O)cc(C(=O)O)c1	-	-	64	-	64	-
COc1ccc(C(=O)OCC[N+]2(C)CCOCC2)cc1	-	-	61	-	73	-
COc1ccc(S(=O)(=O)N2CCCCC2)cc1NC(=O)CCNC(=O)c1ccco1	.	.	-	-	.	.
CCOC(=O)CC1(C)OCC(C[N+]2(C)CCCCC2)O1 (stereo not drawn)	-	-	78	-	81	-
CCN1C(=NCCc2ccccn2)N[C@@H](c2cccc(F)c2)C(C(=O)OC)=C1C	-	-	48	-	63	-
Cc1ccccc1-c1noc(CCC(=O)NCC2CCCO2)n1 (stereo not drawn)	-	-	44	-	-	.
C[n+]1ccc(/C=C/c2c[nH]c3ccc(F)cc23)cc1	-	-	49	-	45	.
COc1ccc2c(c1)O/C(=C\c1ccco1)C2=O	-	-	-	-	.	.
CC1=CC(C)(C)N(C(=O)c2ccccc2)c2ccccc21	-	-	-	-	.	.
COc1c(/C=N/NC(=O)c2ccccc2O)c(CCN(C)C(C)=O)cc2c1OCO2	-	-	-	-	.	.
O=C(Nc1ccncc1)c1ccccc1Cl	-	-	-	-	.	.
C[N+](C)(C)CCCNC(=O)c1ccc(/C=N/O)nc1	-	-	41	-	72	-
CCOC(=O)/C(C#N)=C/Nc1ccccc1NS(=O)(=O)c1cccc(C(C)=O)c1	-	-	-	-	.	.
COc1cccc(OCCn2cc(C(C)=O)c3ccccc32)c1	-	-	47.7	-	-	.
CCCOc1cccc(C2C(C(=O)c3cc4ccccc4o3)=C(O)C(=O)N2c2cc(C)on2)c1 (stereo not drawn)	-	-	57	-	-	-
SMILES	VLA-4 inh	GRK2 aptamer HTS	APOBEC3A inh	A3G deaminase	A3A conf	UDG ctr A3A
O=C(Nc1ccc(NC(=O)c2ccc(Cl)cc2Cl)cc1)c1cccs1	-	-	54	-	41	-
COc1cccc(-n2c(Cc3cc(=O)[nH]c(=O)[nH]3)nnc2SCC(=O)NC2CCCCC2)c1	-	-	-	-	.	.
O=C(O)c1ccc2c3c(cccc13)C(=O)N(c1cccc3ccccc13)C2=O	-	-	-	-	.	.
CC(=O)c1ccc(OCC(O)CN2CCCC(C)C2)cc1 (stereo not drawn)	-	-	-	-	.	.
CCC1N=C(SC)NC(C)=C1C(=O)c1ccccc1 (stereo not drawn)	-	-	48	-	35	-
CC(=O)c1cccc(NC(=O)CN2C(=O)NC(C)(c3ccc4c(c3)OCCCO4)C2=O)c1 (stereo not drawn)	-	-	-	-	.	.
COc1cccc(N2CCN(CC(=O)NC(=O)NCc3ccco3)CC2)c1	-	-	47	-	27	-
Cc1ccc(OCCOc2cccc3ccc(C)nc23)c([N+](=O)[O-])c1	-	-	-	-	.	.
COc1ccc(-n2c(SCC(=O)Nc3nccs3)nc3sc4c(c3c2=O)CCN(C)C4)cc1	-	-	-	-	.	.
CCCCC(=O)Nc1ccc(C(=O)NNC(=S)NC(=O)c2ccco2)cc1	-	-	-	-	.	.
O=C(COC(=O)C1CCN(S(=O)(=O)c2cc([N+](=O)[O-])ccc2Cl)CC1)Nc1ncc(Cl)cc1Cl	-	-	51	-	50	-
Cc1[nH]c2ccccc2c1C(=O)C(=O)NCCc1ccc(S(N)(=O)=O)cc1	-	-	-	-	.	.
CC(C)(C)c1ccc(NC(=O)c2ccc3c(c2)S(=O)(=O)c2ccccc2C3=O)cc1	-	-	44	-	-	-
CCC1=[N+](C)CCn2c(C)ccc21	-	-	64	-	76	-
CC(=O)Nc1ccc(C(=O)NC2CCSc3ccccc32)cc1 (stereo not drawn)	-	-	45	-	-	.
C/C(N)=C(/C#N)C(=O)COC(=O)CCSc1ccccc1	-	-	-	-	.	.
COc1cccc(OCCn2cc(C(=O)c3ccco3)c3ccccc32)c1	-	-	-	-	.	.
C=CCNC(=O)c1ccccc1NC(=O)c1ccccc1N(C)S(C)(=O)=O	-	-	44	-	-	.
CC(NC(=S)Nc1ccc(F)cc1)c1ccccc1 (stereo not drawn)	-	-	88	-	-	-
CCOC(=O)C1=C(C)NC(=O)NC1c1ccc2c(c1)OCCO2 (stereo not drawn)	-	-	-	-	.	.
Cc1ccc2c(c1)C1CN(C)CCC1N2CC(=O)N(C)c1ccccc1 (stereo not drawn)	-	-	51	-	50	-
Cc1cc(O)c(CN(C)C)c2c1C(=O)/C(=C/c1ccco1)O2	-	-	48	-	15	-
C[N+](C)(C)CCCN(Cc1ccc2c(c1)OCO2)C(=O)NC1CCCCC1	-	-	56	-	72	-
CN(CC(=O)Nc1ccc(F)cc1)C(=O)COC(=O)c1cccc(N(C)C)c1	-	-	-	-	.	.
COCC1CCCN(Cc2cn(Cc3ccccc3)nc2-c2cc3ccccc3o2)C1 (stereo not drawn)	-	-	-	-	.	.
SMILES	VLA-4 inh	GRK2 aptamer HTS	APOBEC3A inh	A3G deaminase	A3A conf	UDG ctr A3A
CCC(CC)c1nc(C#N)c(NC(C)c2ccccc2)o1 (stereo not drawn)	-	-	-	-	.	.
CCN(CC)CCNC(=O)c1ccc(NC(=O)C2CCN(c3ncnc4sc(C)c(C)c34)CC2)cc1	-	-	44	-	57	.
CCn1c(SC)nnc1-c1nn(-c2ccccc2)ccc1=O	-	-	57.9	-	66.3	-
COc1ccc2[nH]c(O)c(N=O)c2c1	.	-	54	-	53	-
CC(=O)C1=C(O)C(=O)N(CCc2c[nH]c3ccccc23)C1c1ccc(C)cc1 (stereo not drawn)	-	-	-	-	.	.
COC(=O)C1=C(C)N(Cc2ccccc2)C(=NCCc2ccccn2)N[C@H]1c1cccc(F)c1	-	-	48	-	63	-
CCn1c(SCC(=O)NC2CCCCC2)nc2ccccc2c1=O	-	-	63	-	51	-
COc1ccc(CNC(=O)c2cc(-c3ccco3)on2)cc1	-	-	-	-	.	.
